Compound activity as filed in PubChem.
Pf growth 48h = inhibits P. falciparum growth in the first generation, 48 h | hit rate 5.9% among 310,000 | AID 504832 | Potency, µM (doses to about 28.7 µM), most hits filed as inhibitors | P. falciparum luciferase growth in erythrocytes, 48 h
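Cell-based growth assay: transgenic P. falciparum expressing firefly luciferase, cultured in red cells within RPMI 1640 containing 0.5% w/v Albumax, 24 mM bicarbonate and gentamycin. A drop in luciferase activity indicates inhibition.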
Shiga inhibitor = inhibitors of Shiga toxin in Vero cells | Vero cells, Shiga toxin protein synthesis inhibition reporter | inhibition, % at 38.7 µM | hit rate 9.2% among 290,000 | AID 2315; in the data active means inhibition mostly above about 28%, no sharp cut-off; inactive means mostly below about 43%
Pf growth 96h = P. falciparum growth inhibition at 96 hours. P. falciparum luciferase reporter growth, 96 h. Potency, µM (top dose mostly 28.7 µM), actives largely listed as inhibitors. hit rate 6.9% among 320,000. AID 504834
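96 h incubation, 37 C, 5% CO2, of luciferase-reporter P. falciparum-infected RBCs (2% hematocrit, 0.05% parasitemia final) with test compounds; endpoint luminescence.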
Cycloheximide cs = counter-screen for Shiga toxin inhibitors: cycloheximide protein synthesis inhibition; cell reporter, cycloheximide protein synthesis inhibition counterscreen; max response, %; hit rate 12% among 300,000; AID 2314; in the data active means max response mostly above about 13%, no sharp cut-off; inactive means mostly below about 14%; further: read at 38.3 µM for the half of the compounds with a filed dose
HCV inh = inhibitors of hepatitis C virus infection | hit rate 3.4% among 340,000 | Potency, µM (titrated, usually from 41.8 µM), usual class: inhibitors | AID 651820 | Huh7.5.1 HCVcc-Cre infection, luciferase reporter, 44 h
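Infectious HCV cell culture screen: compound-treated cells (1,000/well, pre-plated 4 h) are infected with HCVcc-Cre at roughly 0.5 moi and grown 44 h. Infection is quantified by luciferase signal after 15 min substrate incubation at room temperature.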
AMA1-RON2 inh = disrupts binding of P. falciparum AMA1 to RON2 | AlphaScreen AMA1-biotinylated RON2 peptide binding | Potency, µM (highest dose often 58.2 µM), most hits filed as inhibitors | hit rate 0.2% among 360,000 | AID 720542; further: nearly all actives have a fitted effect of over 45% in size
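AMA1 (3D7) with his tag at 25 nM final met compounds first, then biotinylated RON2 peptide at 25 nM; detection used donor plus acceptor beads, 10 µg/mL apiece, read by AlphaScreen after 30 min at room temperature.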
A number is an active result; i = inactive; ? = inconclusive; nt = no result given; [ ] = another dose, or the depositor's remark. Hits are enriched below; roughly 21% of the tested compounds scored in any of these assays. Unless noted, the call rests on the fitted dose curve; in most records, active means well fitted curve in the direction sought with a large enough effect; inconclusive means small, poorly fitted or top-dose-only effect, or another doubt; inactive means no such curve, though single readings can be large; an effect the other way counts as inactive or inconclusive.

SMILES	Pf growth 48h	Shiga inhibitor	Pf growth 96h	Cycloheximide cs	HCV inh	AMA1-RON2 inh
CCCCN(C)CC(O)Cn1cc(/C=C/C(=O)c2ccc(C)cc2)c2ccccc21 (stereo unspecified)	9.3µM	i	i	i	13µM	i
Cc1onc(-c2ccccc2)c1C(=O)NNC(=S)NC(=O)c1ccc(Cl)cc1Cl	i	i	i	i	i	i
C=CCNC(=O)c1ccc2c(=O)n(Cc3ccccc3OC)c(=S)[nH]c2c1	3.3µM	i	i	i	?	i
COc1ccc(NC(=O)N2C[C@H]3CON(C)[C@H]3C[C@H]2c2ccc(N3CCCCC3)cc2)cc1	nt	nt	nt	nt	nt	i
CCCCn1c(SCC(=O)NCc2ccco2)nc2ccc(N3CCOCC3)cc2c1=O	15µM	i	i	i	?	i
Cc1ccc(NCc2ccc(C)s2)cc1	i	66	i	37	nt	nt
Cc1oc(-c2cc(F)ccc2F)nc1CN1CCN(c2cnccn2)CC1	13.1µM	i	?	i	i	i
CCCC(NC(=O)C(C)NC(=O)CO/N=C1\C=C2CCC3C4CCC(C(C)=O)[C@@]4(C)CCC3[C@@]2(C)CC1)C(=O)O (stereo partly specified)	i	i	i	i	i	i
CC(O)CNc1ccc(-c2n[nH]c(=O)c3ccccc23)cc1[N+](=O)[O-] (stereo unspecified)	i	i	i	22	i	i
Cc1nn(CC(=O)c2ccccc2Cl)c(C)c1[N+](=O)[O-]	i	93	i	48	i	i
O=c1c(Br)c(N2CCOCC2)cnn1-c1ccccc1	i	92	i	18	i	i
COC(=O)N/N=C/c1c(C)nn(-c2cccc(Cl)c2)c1Cl	i	55	?	49	?	i
CC12CCC3c4ccc(O)cc4CCC3C1CCC2=O (stereo unspecified)	?	nt	?	nt	i	i
C=CCn1c(-c2sc3nc(C)cc(C)c3c2N)n[nH]c1=S	i	i	i	i	i	i
CC(C)(C)OC(=O)N1CCC(c2c(C(=O)N3CCN(C(=O)c4ccco4)CC3)cnn2-c2ccc(F)cc2)CC1	?	i	i	i	i	i
C(=C\c1nnc(-c2cccs2)o1)/c1ccccc1	i	71	i	63	i	i
Cc1ccc(N(Cc2ccco2)C(=O)c2cccc(S(=O)(=O)N(C)C)c2)cc1	?	i	i	i	i	i
COc1ccc(OCCN2CCC(C(=O)NC(c3ccc(Cl)cc3)c3ncccc3C)CC2)cc1 (stereo unspecified)	nt	nt	nt	nt	nt	i
COc1ccc2[nH]cc(CCn3ccc(O)c(C/C=C/c4ccccc4)c3=O)c2c1	9.3µM	i	?	i	?	?
COCCn1nnnc1CN1CCC(Cc2ccccc2)CC1	i	i	2.62µM	i	i	?
C/C(O)=C(/C#N)c1nc2ccccc2[nH]1	i	i	i	i	i	i
Cc1cccc(NC(=O)CN(c2ccc(C(C)C)cc2)S(=O)(=O)c2c(C)nn(C)c2C)n1	nt	i	2.9µM	i	?	i
COc1ccc(NC(=O)c2ccc(S(=O)(=O)N3CCOCC3)cc2)c(OC)c1	i	i	4.7µM	i	i	i
O=C(Nc1ccc(N2CCCCC2)cc1)c1ccc2c(c1)OCCO2	nt	75	i	35	?	i
CC(C)=CC(=O)Nc1nc2ccc([N+](=O)[O-])cc2s1	?	55	i	44	i	i
SMILES	Pf growth 48h	Shiga inhibitor	Pf growth 96h	Cycloheximide cs	HCV inh	AMA1-RON2 inh
CCCOC(=O)c1ccc(Oc2cn[nH]c2-c2ccc(OCC(=O)NN)cc2O)cc1	?	i	9.3µM	i	i	i
Cc1cccc(NC(=O)c2cc(S(=O)(=O)N3CCCC3)cn2C)c1	i	i	i	i	i	i
Cc1ccc(Nc2nc(C3CC3)cs2)cc1	i	52	i	33	i	nt
Cc1ccc(-c2ccc(CCC(=O)O)n2CC2CCCO2)cc1 (stereo unspecified)	i	i	?	14	i	i
CCCN1C(=O)c2cc(C(=O)Nc3cccc(C(C)=O)c3)ccc2C1Nc1cccc(C(C)=O)c1 (stereo unspecified)	?	i	?	i	?	i
COc1cccc(NC(=O)CN(C)C(=O)c2cc3c(s2)CCC3)c1	i	nt	i	nt	i	i
Cn1c(CC(=O)Nc2ccccc2)cc2ccccc21	i	46	i	40	i	i
CCN(CC)CCN1C(=O)C(O)=C(C(=O)c2cccs2)C1c1ccc(C)o1 (stereo unspecified)	i	27.0	?	21.9	i	i
C/C(N)=C(/C#N)C(=O)CSc1nc2scc(-c3ccccc3)c2c(=O)n1C	?	i	?	i	i	i
COc1ccc(Br)c(-c2nc(CS(=O)(=O)c3ccc(F)cc3)no2)c1	i	36.8	i	19.8	?	i
COc1ccc(/C=C/C(=O)Nc2cccnc2Cl)cc1	nt	60	i	42	i	i
O=C(Nc1ccc2nc(-c3ccco3)[nH]c2c1)c1cccs1	i	66.1	?	45.6	?	i
O=C1NC[C@H](CCCCN2CCN(Cc3ccccc3)C(=O)C2=O)N(CCC2CCCCC2)C1=O	nt	nt	nt	nt	nt	i
COc1ccccc1C(=O)NCCC(=O)N1CCCCCCC1	?	nt	i	nt	i	i
CCOC(=O)c1ccc(S(=O)(=O)NNC(=O)c2ccc3c(c2)nc(C)n3CC)cc1	i	i	i	i	i	i
O=C(Nc1ccc2c(c1)OCCO2)c1cc(-c2ccccc2)nc2ccccc12	?	i	?	i	?	i
CC(C)CC1NC(=O)N(CC(=O)Nc2cc(S(=O)(=O)N3CCOCC3)ccc2Cl)C1=O (stereo unspecified)	nt	nt	nt	nt	i	i
CCOc1ccc(C(=O)NCCNC(=O)c2ccc(OCC)cc2)cc1	?	i	i	i	i	i
COc1ccccc1Cc1c(-c2ccc(OC)c(OC)c2)nc2c(Cl)cc(C(F)(F)F)cn12	nt	nt	nt	nt	nt	i
